6 compounds from PubChem BioAssay can be followed below.

Experiment [1] deals with Plasmodium falciparum Sir2 (PF13_0152, Sir2A). The experiment can be described thus: Plasmodium falciparum Sir2A binding compounds – biochemical, small-molecule microarray, 635 nm fluorescence, primary screen (AID 1098).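 Note: score merges spot fluorescence intensity with its signal-to-noise ratio.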 Particulars: fluorescence 635 nm, higher = more signal.
Experiment [2] can be described thus: probe aDKK1 binding to arrayed compounds – biochemical, biotinylated probe, 635/667 nm fluorescence, primary screen (AID 1099).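 Note: score merges 667nm spot fluorescence with signal to noise across triplicate slides.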 Particulars: small-molecule microarray, higher = more signal.
The nature of experiment [3]: probe aCHRDL2 binding to arrayed compounds – biochemical, biotinylated probe, 635/667 nm fluorescence, primary screen (AID 1100). The note with it: small-molecule microarray, higher = more signal.
A short description of experiment [4]: change in splice reporter luminescence, either direction, cell-based, HEK293, spliceosome inhibition project, primary screen (AID 1101).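 Note: HEK293 cells carrying a splicing-competent luciferase reporter gene; test concentration not given here.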 The note with it: HEK293 splicing luciferase reporter, 24 h, higher = more signal, called active from +8 up or from −8 down.
The target in experiment [5] is Fibroblast growth factor 10 (Homo sapiens) (UniProt O15520). The experiment can be described thus: compounds binding fibroblast growth factor 10 – biochemical, small-molecule microarray, 635 nm fluorescence, primary screen (AID 1102). The note with it: FGF10 binding, fluorescence 635 nm, higher = more signal.
Sequence of Fibroblast growth factor 10 (Homo sapiens) (O15520 whole entry, looked up): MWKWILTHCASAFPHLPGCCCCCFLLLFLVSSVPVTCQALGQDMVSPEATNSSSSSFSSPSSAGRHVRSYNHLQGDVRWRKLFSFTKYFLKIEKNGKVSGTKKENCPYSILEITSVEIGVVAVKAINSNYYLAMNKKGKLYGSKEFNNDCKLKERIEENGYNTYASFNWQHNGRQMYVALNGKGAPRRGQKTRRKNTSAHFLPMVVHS
Experiment [6] relates to glycogen synthase kinase-3 (GSK3A per assay name; protocol says GSK3B). Description: compounds binding glycogen synthase kinase-3 – biochemical, small-molecule microarray, 635 nm fluorescence, GSK3A, primary screen (AID 1103). Note: the record names both GSK3A and GSK3B. Particulars: fluorescence 635 nm, higher = more signal.
Experiment [7] deals with Epidermal growth factor receptor (Homo sapiens) (UniProt P00533). Description: compounds binding epidermal growth factor receptor – biochemical, small-molecule microarray, 635 nm fluorescence, primary screen (AID 1104).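 Note: score merges 667 nm emission intensity with spot signal to noise over triplicate slides.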 Particulars: EGFR binding, higher = more signal.
Sequence of Epidermal growth factor receptor (Homo sapiens) (P00533 whole entry, looked up): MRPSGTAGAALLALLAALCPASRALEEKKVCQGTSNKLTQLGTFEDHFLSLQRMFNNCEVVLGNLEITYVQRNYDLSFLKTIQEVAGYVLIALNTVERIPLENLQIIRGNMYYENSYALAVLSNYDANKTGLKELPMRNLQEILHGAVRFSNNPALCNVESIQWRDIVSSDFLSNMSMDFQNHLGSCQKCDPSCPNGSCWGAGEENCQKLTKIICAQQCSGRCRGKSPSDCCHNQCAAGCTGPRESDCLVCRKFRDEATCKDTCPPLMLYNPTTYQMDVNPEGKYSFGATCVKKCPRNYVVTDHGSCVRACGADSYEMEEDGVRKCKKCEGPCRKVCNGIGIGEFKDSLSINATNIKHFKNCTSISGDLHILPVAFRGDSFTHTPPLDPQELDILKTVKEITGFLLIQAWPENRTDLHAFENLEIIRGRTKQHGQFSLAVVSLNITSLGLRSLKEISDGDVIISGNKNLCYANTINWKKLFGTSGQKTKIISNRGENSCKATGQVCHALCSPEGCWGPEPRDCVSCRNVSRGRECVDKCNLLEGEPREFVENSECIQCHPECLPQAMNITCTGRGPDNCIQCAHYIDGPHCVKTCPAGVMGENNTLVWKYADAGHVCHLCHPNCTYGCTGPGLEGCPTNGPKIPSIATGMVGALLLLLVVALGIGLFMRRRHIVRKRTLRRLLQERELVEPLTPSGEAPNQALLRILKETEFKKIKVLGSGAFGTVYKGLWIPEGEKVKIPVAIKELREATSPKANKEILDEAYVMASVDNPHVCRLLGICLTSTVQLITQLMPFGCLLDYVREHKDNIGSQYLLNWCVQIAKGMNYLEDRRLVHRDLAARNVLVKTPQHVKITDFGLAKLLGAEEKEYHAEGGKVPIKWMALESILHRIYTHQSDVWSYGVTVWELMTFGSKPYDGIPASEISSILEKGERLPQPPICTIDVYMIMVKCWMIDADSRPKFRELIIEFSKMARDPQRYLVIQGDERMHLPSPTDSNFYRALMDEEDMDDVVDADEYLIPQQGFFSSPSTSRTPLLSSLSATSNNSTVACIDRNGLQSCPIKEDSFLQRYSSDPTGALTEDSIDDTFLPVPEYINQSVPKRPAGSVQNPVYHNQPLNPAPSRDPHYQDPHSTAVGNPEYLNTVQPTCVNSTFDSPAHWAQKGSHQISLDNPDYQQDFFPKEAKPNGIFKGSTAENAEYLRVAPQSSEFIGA
Experiment [8] addresses Follistatin-related protein 3 (Homo sapiens) (UniProt O95633). The experiment can be described thus: compounds binding follistatin-related protein 3 – biochemical, small-molecule microarray, 635 nm fluorescence, primary screen (AID 1105).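 Note: score merges emission near 667 nm and signal to noise per printed spot across three slides.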 Particulars: FSTL3 binding, higher = more signal.
Experiment [9] has as its target Dickkopf-related protein 1 (Homo sapiens) (UniProt O94907). Description: small molecules binding DKK1 protein – biochemical, small-molecule microarray, 635 nm fluorescence scan, primary screen (AID 1106).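 Note: score merges emission near 667 nm with signal to noise over three replicate slides.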 The note with it: higher = more signal.
Experiment [10] deals with Inhibin beta A chain (activin A). Description: small molecules binding activin A – biochemical, small-molecule microarray, 635 nm fluorescence scan, primary screen (AID 1107).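 Note: mouse activin A protein probed at 4.33 µg/mL on printed slides; score merges bound-protein fluorescence near 667 nm with spot signal-to-noise.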 The note with it: INHBA, higher = more signal.
For experiment [11], the system named is Human papillomavirus type 1a protein E7 (residues 44-93). Description: small molecules binding HPV E7 44-93 – biochemical, small-molecule microarray, residues 44-93, 635 nm fluorescence, primary screen (AID 1108).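 Note: E7 fragment applied at 1 µg/mL in TBST for 1 h at 4 C; score combines spot fluorescence with its signal to noise ratio.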 Particulars: fluorescence 635 nm, higher = more signal.
Experiment [12] in a line: hepatitis C replication reporter changes, two-sided – Huh7 cells, luciferase reporter, HCV replication inhibitor project, primary screen (AID 1109).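 Note: huh7 hepatoma cells harbouring a luciferase neomycin HCV replicon reporter; luciferase luminescence as measure of HCV replicon replication; test concentration not given here.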 Particulars: Huh7 HCV replicon luciferase reporter, 48 h; higher = more signal. Background: A reporter such as luciferase makes a cellular process visible.
Experiment [13] deals with Left-right determination factor 2 (Homo sapiens) (UniProt O00292). Description: small molecules binding LEFTY2 protein – biochemical, small-molecule microarray, 635 nm fluorescence scan, primary screen (AID 1110). The note with it: higher = more signal.
Sequence of Left-right determination factor 2 (Homo sapiens) (O00292 whole entry, looked up): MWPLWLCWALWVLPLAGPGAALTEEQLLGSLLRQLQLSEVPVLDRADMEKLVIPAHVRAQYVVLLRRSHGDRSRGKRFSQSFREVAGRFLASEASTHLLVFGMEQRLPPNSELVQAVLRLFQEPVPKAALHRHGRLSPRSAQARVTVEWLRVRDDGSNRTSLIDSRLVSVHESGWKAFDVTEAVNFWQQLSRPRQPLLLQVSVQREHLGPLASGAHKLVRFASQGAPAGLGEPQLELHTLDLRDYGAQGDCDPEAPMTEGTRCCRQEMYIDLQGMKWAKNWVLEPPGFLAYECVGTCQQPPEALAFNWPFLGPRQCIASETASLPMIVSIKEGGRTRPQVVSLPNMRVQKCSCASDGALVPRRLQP
Experiment [14] has as its target Calmodulin-1 (Homo sapiens) (UniProt P0DP23). Description: small molecules binding calmodulin-1 with EGTA – biochemical, small-molecule microarray, Cy5-labelled CALM1, profiling panel (AID 1111).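 Note: labelled calmodulin applied in Tris saline Tween buffer holding calcium plus EGTA and DTT.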 Particulars: Cy5-CALM1 binding fluorescence, higher = more signal.
Experiment [15] shares this target. The experiment can be described thus: small molecules binding Ca-loaded calmodulin-1 – biochemical, small-molecule microarray, Cy5-labelled CALM1, plus calcium, artefact control for SMM control-protein annotation, profiling panel (AID 1112).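 Note: score merges spot fluorescence with signal to noise from triplicate slides.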 Particulars: Cy5-CALM1 binding fluorescence, higher = more signal.
A short description of experiment [16]: probe aWnt5a binding to arrayed compounds – biochemical, biotinylated probe, 635/667 nm fluorescence, primary screen (AID 1113).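 Note: score merges 667 nm fluorescence intensity with signal-to-noise per printed feature.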 Particulars: small-molecule microarray, higher = more signal.
Experiment [17] can be described thus: probe aShh binding to arrayed compounds – biochemical, biotinylated probe, 635/667 nm fluorescence, primary screen (AID 1114).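 Note: probe is biotin-labelled aShh protein from a stem cell growth factor screen; measures binding of labelled protein to compounds printed on the slide; score merges feature fluorescence at 667 nm with signal-to-noise.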 Particulars: small-molecule microarray, higher = more signal.
A short description of experiment [18]: probe aNog binding to arrayed compounds – biochemical, biotinylated probe, 635/667 nm fluorescence, primary screen (AID 1115).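 Note: probe is biotinylated aNog protein used at 0.15 µg/mL for 1 h at 4 C; z-score combines 667 nm fluorescence of each spot with its signal to noise.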 The note with it: small-molecule microarray, higher = more signal.
Experiment [19] addresses Torsin-1A-interacting protein 1 (Homo sapiens) (UniProt Q5JTV8). Description: compound microarray binding of lysate hLAP1 – cell lysate, small-molecule microarray, COS7 lysate, 635/667 nm fluorescence, primary screen (AID 1116). The note with it: 635 nm fluorescence, higher = more signal.
In experiment [20] the target is Alpha-bungarotoxin (Bungarus multicinctus) (UniProt P60615). The experiment can be described thus: compounds binding labelled alpha-BTX control protein – biochemical, small-molecule microarray, Alexa647 label, 635/667 nm fluorescence, artefact control for SMM control protein annotation, profiling panel (AID 1117). Particulars: alpha-BTX-A647 binding fluorescence, higher = more signal.
Sequence of Alpha-bungarotoxin (Bungarus multicinctus) (P60615 whole entry, looked up): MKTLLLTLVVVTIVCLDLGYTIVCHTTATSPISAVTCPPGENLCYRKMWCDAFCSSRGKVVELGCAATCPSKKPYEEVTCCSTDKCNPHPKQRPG

The source made the active and inactive calls.

Sequence of Torsin-1A-interacting protein 1 (Homo sapiens) (Q5JTV8 whole entry, looked up): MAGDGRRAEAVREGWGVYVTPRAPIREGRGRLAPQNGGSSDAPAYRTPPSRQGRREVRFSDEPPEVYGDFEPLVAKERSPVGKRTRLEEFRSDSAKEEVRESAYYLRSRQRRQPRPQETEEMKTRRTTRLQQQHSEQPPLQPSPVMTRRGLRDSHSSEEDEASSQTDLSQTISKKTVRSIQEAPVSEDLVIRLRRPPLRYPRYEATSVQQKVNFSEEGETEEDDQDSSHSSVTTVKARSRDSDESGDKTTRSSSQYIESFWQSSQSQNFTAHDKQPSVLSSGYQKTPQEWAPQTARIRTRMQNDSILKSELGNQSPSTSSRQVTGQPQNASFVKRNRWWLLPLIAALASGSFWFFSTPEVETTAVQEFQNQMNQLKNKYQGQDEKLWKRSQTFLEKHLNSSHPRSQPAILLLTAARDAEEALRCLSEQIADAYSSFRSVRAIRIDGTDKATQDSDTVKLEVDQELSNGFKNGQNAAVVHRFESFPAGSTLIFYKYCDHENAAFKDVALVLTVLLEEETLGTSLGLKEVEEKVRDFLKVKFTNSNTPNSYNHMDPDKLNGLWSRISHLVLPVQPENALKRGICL
Sequence of Dickkopf-related protein 1 (Homo sapiens) (O94907 whole entry, looked up): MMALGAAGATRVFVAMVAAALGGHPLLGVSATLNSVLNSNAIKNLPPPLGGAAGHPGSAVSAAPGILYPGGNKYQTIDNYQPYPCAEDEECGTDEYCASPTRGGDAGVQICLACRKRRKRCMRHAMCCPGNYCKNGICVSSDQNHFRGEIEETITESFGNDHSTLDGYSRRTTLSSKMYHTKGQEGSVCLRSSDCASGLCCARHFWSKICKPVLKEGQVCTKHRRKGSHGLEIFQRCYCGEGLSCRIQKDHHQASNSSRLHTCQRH
Sequence of Follistatin-related protein 3 (Homo sapiens) (O95633 whole entry, looked up): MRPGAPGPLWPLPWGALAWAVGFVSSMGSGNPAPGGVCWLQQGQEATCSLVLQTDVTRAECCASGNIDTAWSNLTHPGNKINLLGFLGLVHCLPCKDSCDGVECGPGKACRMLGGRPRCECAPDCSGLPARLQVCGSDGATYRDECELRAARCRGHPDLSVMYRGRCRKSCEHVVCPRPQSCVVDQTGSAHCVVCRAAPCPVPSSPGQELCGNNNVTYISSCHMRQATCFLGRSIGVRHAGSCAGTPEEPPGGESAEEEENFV

On to `NCCCCCCNC(=O)[C@H]1C[C@H]2C(=O)N[C@@H](Cc3ccccc3)C(=O)N2[C@H]1c1ccc(O)cc1`, for which the composite z-score in experiment [1] was 1.3; in experiment [2], 0.21; in [3], 0.456; in experiment [5], -0.0657; in [6], 0.481; in experiment [7] it was 0.92. For the same compound, the composite z-score in experiment [8] came out at 0.533; in [9] it was 0.232; in experiment [10] it was 1.1; in experiment [11] it was 0.74; in experiment [13] it was 0.338; in [14], 1.44. In addition, the composite z-score was 1.17 in experiment [15]; -0.0033 in experiment [16]; -0.1 in [17]; -0.0496 in experiment [18]; 1.21 in experiment [19]; 1.55 in [20]. The results for the z-score in [4] and in [12] were -1.23 (inactive) and 0.914, respectively.

`CO[C@H]1O[C@H](CO)[C@@H](OC(=O)Nc2ccccc2-c2ccccc2)[C@H](OC(=O)Nc2ccc3c(c2)OCO3)[C@@H]1OC(=O)Nc1ccc2c(c1)OCO2`: the composite z-score is 1.32 in experiment [1]; 0.198 in [2]; 0.679 in experiment [3]; 1.05 in experiment [5]; 1.34 in [6]; 0.0757 in experiment [7]. In addition, the composite z-score in experiment [8] is 1.44; in experiment [9], 0.279; in experiment [10] it was 0.691; in experiment [11] it was 1.49; in experiment [13], 0.0086; in [14], 1.24. Also, the composite z-score is -0.499 in experiment [15]; 0.0244 in [16]; 0.232 in experiment [17]; 1.21 in [18]; 0.541 in experiment [19]; 1.01 in [20]. In addition, the figures for the z-score in [4] and in experiment [12] were -1.14 (inactive) and -0.841, respectively.

Regarding `COCCOC(=O)N1C(=O)[C@@]2(c3ccccc31)[C@H](C(=O)N1CCN(c3ncccn3)CC1)[C@H]1C(=O)O[C@H](c3ccccc3)[C@H](c3ccccc3)N1[C@@H]2c1ccc(OCCO)cc1`, the composite z-score came to 1.02 in experiment [1]; 0.657 in experiment [2]; 0.422 in [3]; 1.24 in experiment [5]; 0.402 in experiment [6]; 1 in experiment [7]. Besides, the composite z-score was determined as 1.03 in experiment [8]; 0.286 in experiment [9]; 0.252 in experiment [10]; 1.41 in [11]; 0.708 in experiment [13]; 0.89 in [14]. The composite z-score in [15] was 0.316; in experiment [16], -0.0944; in experiment [17], 0.0639; in experiment [18] it was 0.612; in experiment [19], 1.03; in experiment [20], 1.11. The z-score was -0.471 (inactive) in experiment [4] and -1.42 in [12].

Regarding `CO[C@H]1O[C@H](CO)[C@@H](OC(=O)Nc2ccc(Oc3ccccc3)cc2)[C@H](OC(=O)Nc2ccccc2-c2ccccc2)[C@@H]1OC(=O)Nc1ccccc1-c1ccccc1`, the composite z-score in [1] was 1.31; in experiment [2] it was 0.686; in experiment [3], 0.609; in experiment [5], 0.959; in [6], 1.15; in experiment [7], 0.223. Besides, the composite z-score in [8] was determined as 0.787; in experiment [9], 0.338; in experiment [10], 0.586; in [11], 1.02; in experiment [13] it was 0.242; in experiment [14], 2.17. Also, the composite z-score is 0.409 in experiment [15]; -0.0667 in experiment [16]; 0.256 in [17]; 1.74 in [18]; 1.27 in experiment [19]; 1.52 in experiment [20]. Moreover, the z-score was -1.52 (inactive) in experiment [4] and -3.19 in [12].

`CCOC(=O)C[C@H]1[C@H](OC(=O)c2ccc(C(=O)c3ccccc3)cc2)[C@@H](NC(=O)c2ccc3ccccc3c2)c2cc(OCCCO)ccc2N1C(=O)c1ccccc1`: the composite z-score was 0.422 in [1]; 0.489 in experiment [2]; 0.17 in experiment [3]; 0.734 in experiment [5]; 0.993 in experiment [6]; 0.0993 in [7]. In addition, the composite z-score stood at 0.786 in experiment [8]; 0.105 in experiment [9]; 0.007 in experiment [10]; 0.974 in experiment [11]; 0.317 in experiment [13]; 0.988 in [14]. The composite z-score in experiment [15] was 0.602; in experiment [16] it was -0.0346; in experiment [17], 0.0684; in [18], 0.612; in [19], 0.602; in experiment [20] it was 1.04. Moreover, the z-score in experiment [4] was -0.072 (inactive); in experiment [12] it was -0.617.

On to `COC(=O)[C@@]1(Cc2ccc(OC)cc2)[C@H]2c3cc(C(=O)N(C)C)n(CCc4c[nH]c5ccc(O)cc45)c3C[C@H]2CN1C(=O)c1ccccc1`, for which the composite z-score is 1.06 in experiment [1]; 1.43 in experiment [2]; 0.984 in experiment [3]; 0.934 in experiment [5]; 1.12 in experiment [6]; 0.562 in experiment [7]. Besides, the composite z-score in [8] is 1.23; in experiment [9], -0.509; in experiment [10], 1.26; in [11], 1.06; in [13] it was -0.217; in experiment [14], 1.83. The composite z-score in experiment [15] was 1.25; in experiment [16], -0.0196; in experiment [17], 0.488; in experiment [18], 2.27; in experiment [19], 1.3; in experiment [20], 1.28. For the same compound, the z-score in [4] was -1.65 (inactive); in experiment [12], -0.0903.
